Pf Dd2 inh = Plasmodium falciparum Dd2 growth inhibition; P. falciparum Dd2 growth, SYBR Green, 72 h; 120,000 compounds, 4.3% hits; Potency, µM (doses to about 28.9 µM), inactives show top-dose activity, negative = inhibition, actives largely listed as inhibitors; AID 1347417; active = well fitted inhibition curve with a large enough effect;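 also: plate controls were DMSO vehicle for no effect and reference drug for full effect; nearly all actives have a fitted effect of over 65% in size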
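Readout: SYBR Green fluorescence, 485 nm excitation, 535 nm emission, after ~16 h lysis at 37C. Before that, Dd2-infected red cells (2.5% hematocrit) grew 72 h with compound, 29 uM top final concentration.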
Starred values were filed as active, the others as inactive; i = inactive; [ ] = dose if it differs, or a comment. This excerpt belongs to a sample that is enriched for hits. Potency is read from the fitted curve at half-maximal effect.

SMILES	Pf Dd2 inh
Cc1ccc(NC(=O)N2CCN(c3nnnn3-c3cccc(C(F)(F)F)c3)CC2)cc1F	7.94µM*
COc1cc(-c2cc(C)c3c(OC)ccc(OC)c3n2)cc2c1OCCNC2	11.2µM*
Cc1ccc(N(CC(=O)NCc2ccc(F)cc2)S(=O)(=O)c2c(C)nn(C)c2C)cc1	-0.3%
N#Cc1ccc(C(=O)Nc2cccc(-c3nnc4n3CCCC4)c2)cc1	1.26µM*
O=C(NCc1ccc2c(c1)CCN2C(=O)c1ccc(Cl)cc1)c1ccco1	35.4%
Cc1ncc2c(c1CNC(=O)c1cc(F)cc(Cl)c1)CCNC2	-16.4%
CCn1cc(CN(C)C(=O)c2oc3c(C)c(C)ccc3c2C)cn1	i
CCCN1C(=O)C(CC(=O)N2CCOCC2)Sc2ncccc21 (stereo not drawn)	4.6%
CCOc1cc(C(=O)N2CCCN(c3cc(-c4ccc(F)cc4)[nH]n3)CC2)cc(OCC)c1OCC	i
Cc1cc(Cl)ccc1OCC(=O)N1[C@@H]2CC[C@H]1CC(NC(=O)c1ccc(F)cc1)C2 (stereo partly drawn)	i
O=C(Nc1ccc2nc(SCC(=O)N3CCCC3)sc2c1)c1ccccc1	-13.9%
Cc1cccc(Cn2c(SCc3ccc(C(=O)NC4CCCC4)cc3)nc3cccnc32)c1	-26.1%
CCc1nnc([C@@H]2CC(F)(F)CN2C(=O)CCn2cc(C)cn2)o1	5.2%
COCCN1CCC(N2CCN(S(=O)(=O)c3ccc(C(F)(F)F)cc3)CC2)C1=O (stereo not drawn)	-2.3%
CCc1cccc(NC(=O)c2oc3ccc4c(c3c2C)C(=O)CC(C)(C)O4)c1	10µM*
O=C(C1COc2ccccc2C1)N1CCC(Cc2noc(C3CC3)n2)CC1 (stereo not drawn)	-19.6%
O=C1Nc2ccccc2CN(C/C=C/c2ccccc2)C12CCNC2 (stereo not drawn)	11.2µM*
COc1ccc(CCNC(=O)c2ccc3c(Cl)c4c(nc3c2)CCCC4)c(OC)c1	-22.6%
CCOCc1cc(CN2CCN(c3cccc(Cl)c3)CC2)c(O)c2ncccc12	2.82µM*
O=C(O)C1(Oc2ccc3ccccc3c2)CCN(c2ncnc3nc[nH]c23)CC1	-12.2%
Cc1noc(C)c1-c1cc2cc(C(C)C)oc2c(Nc2ccn(C)n2)n1	-1.6%[44.1 µM]
Cc1ccc(-c2cc(C(=O)N3CCN(S(=O)(=O)c4ccc(Br)s4)CC3)[nH]n2)c(C)c1	12.6µM*
Fc1ccc(-c2nc(Nc3cccc(C(F)(F)F)c3)nc3c2COc2ccccc2-3)cc1	10µM*
O=C(NCc1ccc(F)cc1)c1nc(-c2ccc(Cl)cc2)c2ccccn12	10µM*
Cc1noc(C)c1-c1cc2c(cc(C)n2C)c(-c2cccc([S+](C)(=O)[O-])c2)n1	i
SMILES	Pf Dd2 inh
CCOC(=O)N1CCN(C(=O)CN(c2ccccc2F)S(=O)(=O)c2ccc(C)cc2)CC1	-15.8%
O=C(O)C1CNCCN(CCOCc2ccccc2)C1 (stereo not drawn)	-1.3%
COc1ccc(C(=O)c2cn(Cc3cccc(C)c3)c3cc4c(cc3c2=O)OCO4)cc1	-7.3%
Cc1cc(=O)n(CC(=O)Nc2c(C)cccc2C)c(-c2ccc(F)cc2)n1	i
O=C(O)c1ccc(-c2nnc3ccc(NC(=O)C4CCC4)cn23)cc1	-11.1%
CCc1ccccc1N1C(=O)N(CC(=O)c2ccc(OC)cc2)c2ccccc2S1(=O)=O	-29.0%
CC(C)N[C@@H]1CC[C@@H]1NC(=O)c1cc2c(C(F)(F)F)nn(C)c2s1	-26.4%
Cn1ccnc1CN1CCN(CC2(O)CNCCOC2)CC1 (stereo not drawn)	24.4%
Cc1ncc2c(c1CNC(=O)c1cccc(-c3ncc[nH]3)c1)CCNC2	-2.3%
CC(=O)C1=C(c2ccccc2)N(C(C)=O)n2c(nnc2C2CCCCC2)S1	1.12µM*
COc1cccc(C2Cn3nnc(-c4nc(-c5cccc(C(F)(F)F)c5)no4)c3CO2)c1 (stereo not drawn)	i
COc1ccc(-c2cc(-c3cccc(CO)c3)cn3cncc23)cn1	3.98µM*
O=C(Nc1ccc(F)cc1)N[C@H]1[C@H](O)[C@@H](N2CCCCC2)[C@@H]2OC[C@H]1O2	-13.9%[44.1 µM]
Cc1ccccc1Oc1ncccc1CNCc1cc2c(cc1Cl)OCO2	i
COCCNC(=O)c1c(C)noc1-c1cc(OC)c(OC)c(OC)c1	-8.8%
O=C(NCc1nnc2cc(-c3nc(C4CC4)no3)ccn12)c1cccc(Cl)c1	i
Cc1ccc(NC2CCCN(C(=O)CN3CC(=O)NC3=O)C2)cc1C (stereo not drawn)	9.5%
O=C1N(c2ccccc2)C[C@H]2CN(Cc3ncc[nH]3)CCN12	1.4%[44.1 µM]
CC(C)(C)c1ccc(C(=O)Nc2c(C(=O)c3ccc(F)cc3)oc3ccccc23)cc1	8.91µM*
COc1ccc(N2CC(C(=O)NCc3ccc(F)cc3)NC2=O)cc1 (stereo not drawn)	i
COc1cc(OC)c(N(C)C(=O)c2cc3c(s2)-c2ccccc2OC3)cc1Cl	8.91µM*
CN1c2cc(C(=O)Nc3cccc(F)c3)ccc2C(=O)N2CCCCC21 (stereo not drawn)	-11.4%
COC[C@@H]1CN(C(=O)c2cn3ccccc3n2)C[C@H]1c1ccncc1	-7.8%
COc1ccc(CN2C(=O)[C@@H]3C[C@@H](O)CN3C3(CN(Cc4cccc(OC)c4)C3)C2=O)cc1	i
COCCN1C(=O)c2ccccc2C(C(=O)Nc2nc(C(=O)OC)c(C(C)C)s2)C12CCCC2 (stereo not drawn)	11.2µM*
SMILES	Pf Dd2 inh
Cn1ccnc1C(=O)NCC(=O)N1CCCCCCNC(=O)CC1c1ccccc1 (stereo not drawn)	-3.5%
Cn1ccnc1CNC(=O)C[C@@H]1C[C@H]2O[C@H](CNC(=O)NC3CCC3)[C@@H](O)[C@H]2O1	35.4%[44.1 µM]
COc1ccc(C(=O)Nc2ccc(-c3nnc4n3CCCC4)cc2)cn1	7.08µM*
Cc1ncsc1CN(Cc1ccccc1)C(=O)c1cn(CCC2CCCCC2)nn1	-18.8%
COc1ccc(Cc2nc3nccc(-c4ccc5c(c4)OCCCO5)n3n2)cc1	-6.5%
O=C(NCc1nnc2cc(-c3nc(C4CC4)no3)ccn12)c1nccc2ccccc12	-15.3%
Cc1nn2c(c1-c1ccccc1-c1ccccc1)N(Cc1ccc(OCC(=O)O)cc1)CCC2	i
CN(C)C[C@@H]1CN(Cc2ccccc2)C[C@H]1NC(=O)NCc1ccco1	-27.4%
O=C1C2=C(Nc3ccccc3SC2c2ccc(C(F)(F)F)cc2)c2ccccc21 (stereo not drawn)	4.47µM*
Cc1cc(C(=O)N2CCn3nc(C(O)CO)cc3C2)c2c(C)noc2n1 (stereo not drawn)	-17.4%
COc1ccccc1N1CCN(S(=O)(=O)c2cc3[nH]c(=O)c(=O)[nH]c3cc2C)CC1	-7.2%
O=C1NCc2ccccc2CC12CCCN2Cc1ccccc1Cl (stereo not drawn)	-22.2%
CC(C)N1CCN(C2CCOC3(CCN(S(=O)(=O)c4ccccc4)CC3)C2)CC1 (stereo not drawn)	i
CN(CCO)C[C@@H]1CN(C(=O)Cc2c(F)cccc2Cl)C[C@@H]1CO	-2.3%
C[C@]1(CO)[C@H]2Cc3sc(NC(=O)c4c(F)cccc4F)nc3[C@@H](CC(=O)NC3CCCC3)[C@]2(C)CC[C@H]1O	5.01µM*
COc1ccc(CNS(=O)(=O)c2cc3c(cc2Cl)NC(=O)CO3)cc1	38.0%[0.594 µM]
N#Cc1cccc(NC(=S)N[C@H]2CO[C@H]3[C@@H]2OC[C@@H]3n2nnnc2Oc2ccc3c(c2)OCO3)c1	-28.8%
COc1ccc(C(=O)N2CCCc3nc(C)nc(-c4ccc(O)cc4)c3C2)cc1	-13.3%
CN(C)C[C@@H]1CN(C)C[C@H]1NC(=O)c1nn(C)c2ccccc12	17.7%
COc1ccccc1NC(=O)Cn1c(N2CCC(C)CC2)nc(C)cc1=O	-4.7%
Cc1nn(C)c2ncnc(NCc3nn[nH]n3)c12	-1.1%
COc1cccc(NC(=O)Cn2c(=O)n(-c3ccccc3)c(=O)c3c4c(sc32)CCCC4)c1	i
